The list is not random: actives were taken first. Their share in the collection is about 1.5%.
F508del corr: CFTR F508del correction in bronchial cells; CFBE cells, YFP halide quenching; stimulated with forskolin plus potentiator P3; % fluorescence drop versus neutral controls; activity (quench increase), % at 7.58 µM; hit rate 0.36% among 350,000; AID 720511;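 active = mean added fluorescence quench of at least 8% versus neutral control, with both replicates also reaching 8%; inconclusive = only one of the mean or replicate conditions met; inactive = mean below 8% and not both replicates reaching 8%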;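 note: cells transiently co-express mutant CFTR-F508del with the halide-sensitive YFP; corrector assay measuring rescue of mutant channel to the surface after 24 h compound exposure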
RAD52 anneal inh: inhibitors of human RAD52 DNA annealing. P43351. recombinant RAD52 DNA annealing, FRET fluorescence. inhibition, % at 18.7 µM. hit rate 0.46% among 360,000. AID 651710;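 active = every replicate showing at least 50% inhibition; inconclusive = mean inhibition at least 50% but not in every replicate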
dFosB act-1: enhances mouse delta FosB homodimer DNA binding; AID 493131; purified delta FosB, TAMRA-CDK5 oligo fluorescence polarization; percent of positive-control signal above neutral wells; activation, % at 25 µM; P13346; hit rate 0.99% among 340,000;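 active = mean activation above about 17%, with every replicate also reaching it, limit read from the data, passing the limit was not always enough; inconclusive = only one of the two conditions met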
Target sequence (P13346 whole entry, looked up): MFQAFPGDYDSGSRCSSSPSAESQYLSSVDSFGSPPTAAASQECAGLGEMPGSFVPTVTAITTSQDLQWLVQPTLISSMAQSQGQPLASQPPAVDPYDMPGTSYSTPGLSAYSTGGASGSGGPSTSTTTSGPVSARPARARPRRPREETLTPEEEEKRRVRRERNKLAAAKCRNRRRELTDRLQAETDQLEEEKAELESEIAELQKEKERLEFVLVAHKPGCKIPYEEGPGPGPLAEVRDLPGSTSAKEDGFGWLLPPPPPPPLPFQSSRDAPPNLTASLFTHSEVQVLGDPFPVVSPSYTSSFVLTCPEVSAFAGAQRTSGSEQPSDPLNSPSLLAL
PvdQ acylase: blocks Pseudomonas aeruginosa PvdQ acylase activity; hit rate 0.063% among 340,000; inhibition, % at 10 µM; purified PvdQ acylase, fluorescence plate reader; in the data active = inhibition above about 30%, passing the limit was not always enough; inconclusive = no clear call, values can overlap the other calls
Glyco luc inh: N-linked glycosylation inhibition | D54 ERlucT glycosylation luciferase reporter, 24 h; percent of 100 nM tunicamycin response | AID 588692 | hit rate 0.23% among 360,000 | reporter increase, % at 12.5 µM;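 active = mean luciferase reporter signal, scaled so untreated is 0 and the glycosylation-blocking control 100, at or above a set limit in every replicate; inconclusive = mean reaches the limit but not every replicate does; inactive = mean below the limit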;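 note: luciferase carries N-glycosylation sites so blocking glycosylation raises the light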
RAD54 branch: RAD54 (human) branch migration inhibition; RAD54 Holliday junction branch migration, FAM/BHQ fluorescence; Q92698; inhibition, % at 10.4 µM; hit rate 0.14% among 360,000;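 active = mean normalized replicate activity at least 40 and at least half of replicates scoring 40 or more; inconclusive = only one of the two criteria met; inactive = mean below 40 and under half of replicates reaching 40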;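 note: inhibitors cause a drop in the FAM fluorescence signal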
dFosB act-2: delta FosB (mouse) homodimer activation. shares compounds with dFosB act-1. purified delta FosB, TAMRA-CDK5 oligo fluorescence polarization; normalised: neutral wells 0, positive control 100. activation, % at 24.9 µM. 2,400 tested, under 10 active. AID 588690;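 active = highest replicate activation at or above 34% and every replicate reaching that threshold; inconclusive = meets only one of the two criteria; inactive = meets neither criterion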;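 note: higher polarization means more probe DNA bound by delta FosB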
Hits are given with their value; 0 = inactive; ? = inconclusive; - = no result shown.

SMILES	F508del corr	RAD52 anneal inh	dFosB act-1	PvdQ acylase	Glyco luc inh	RAD54 branch	dFosB act-2
Cc1cc(NC(=O)c2cc(-c3ccccc3)on2)n(-c2ccccc2)n1	-	-	0	0	0	0	-
O=C(NCC1CC1)[C@H]1[C@H](CO)[C@H]2Cn3c(ccc(C4=CCCCC4)c3=O)[C@H]2N1Cc1ccccc1F	0	0	-	-	-	0	-
Cc1cc(C)c(NC(=O)Nc2ccccc2C)c(Cl)c1	0	0	20	0	0	-	0
C=CCn1c(SCc2nc3ccccc3c(=O)[nH]2)nc2scc(C3CC3)c2c1=O	0	0	33	0	0	-	0
CCC(=O)Nc1ccc2c(c1)C(=O)N(C)C[C@@H](OC)[C@H](C)CN(C(=O)c1ccncc1)[C@@H](C)CO2	0	0	-	-	-	0	-
Cc1cc(NC(=O)c2ccc(F)cc2)no1	0	0	0	0	0	0	-
O=C(N/N=C/c1cccnc1)c1cc2c(ccc3ccccc32)o1	-	-	32	0	0	0	0
CCOc1cccc2sc(NC(=O)c3ccc(Br)s3)nc12	0	0	33	0	0	0	0
O=C(COC(=O)/C=C/c1cccc(Br)c1)NC1CCCCC1	0	0	0	0	0	0	-
CCc1cc2cc3c(cc2nc1SCC(=O)Nc1cc(C)on1)OCO3	-	-	49	0	0	0	0
CC1(Cc2ccc(F)cc2)C(=O)Nc2c(Cl)ccc(Cl)c21 (stereo unspecified)	8.8	0	-	-	0	0	-
CN1c2ccc(-c3ccc(C#N)cc3)cc2[C@@H]2[C@@H](CCN2S(=O)(=O)c2cccc(F)c2)[C@H]1CO	0	0	-	-	-	0	-
CC(=O)N(C)C[C@@H]1Oc2cc(-c3cccc(F)c3)ccc2S(=O)(=O)N([C@@H](C)CO)C[C@H]1C	0	0	-	-	-	0	-
COc1cc(NC(=O)c2cnc(N)s2)cc(C(=O)Nc2cccc(C(F)(F)F)c2)c1	0	0	-	-	0	0	-
Cc1cc(Br)ccc1SCC(=O)OC/C(O)=C(\C#N)c1nc2ccccc2[nH]1	0	0	51.7	0	0	-	0
COc1ccc(OCCSCc2nnc(NC(=O)Nc3ccc(Cl)cc3)s2)cc1	-	0	24	0	0	-	0
COc1ccc2nc(C)cc(SCC(=O)Nc3c(C)cc(C)cc3C)c2c1	-	-	0	0	0	0	-
Cc1ccc(OCC(=O)NNC(=O)Nc2ccc(Cl)cc2)c(Br)c1	0	0	23	0	0	-	0
Cc1ccc(-n2nnnc2SCC(=O)Nc2ccc3c(c2)COC3=O)cc1C	-	-	54	0	0	0	0
CCc1cc(=O)[nH]c(-n2[nH]c(-c3ccccc3)cc2=O)n1	0	0	0	0	0	-	-
COc1ccc(CN2C[C@@H](O)COC[C@@H]3O[C@H](CC(=O)NCCN4CCCC4)CC[C@H]32)cc1	0	-	-	-	-	0	-
COc1ccccc1C(=O)Nc1nc2cc3c(cc2s1)OCCO3	-	-	31	0	0	0	0
Cn1cc(/C=N/NC(=O)c2ccccc2O)c2ccccc21	0	0	0	0	0	0	-
CC(=O)NC(=O)c1ccc(-c2ccc(Cl)cc2)o1	0	0	26	0	0	0	0
Cc1cc(O)c(-c2cc(C(=O)Nc3ccc(S(=O)(=O)N4CCOCC4)cc3)[nH]n2)cc1C	-	-	25	0	0	0	0
SMILES	F508del corr	RAD52 anneal inh	dFosB act-1	PvdQ acylase	Glyco luc inh	RAD54 branch	dFosB act-2
COc1ccc(CNC(=O)C[C@@H]2CC[C@@H](NC(=O)c3cccc(F)c3)[C@H](CO)O2)cc1	0	0	-	-	-	0	-
Cc1ccc2nc(-c3cccnc3SCC(=O)N3c4ccccc4CC3C)[nH]c2c1 (stereo unspecified)	0	0	29	0	0	-	0
CC(Nc1nc(N2CCNCC2)nc2ccccc12)c1ccccc1 (stereo unspecified)	0	0	48	0	0	-	0
COc1ccc(NS(=O)(=O)c2cccc(C(=O)NN=Cc3ccc(OC)cc3OC)c2)cc1	0	0	25.8	0	0	0	0
Cc1ccc(S(=O)(=O)N(C)C[C@@H]2Oc3ccc(NS(=O)(=O)c4ccccc4)cc3C(=O)N([C@H](C)CO)C[C@@H]2C)cc1	0	0	-	-	-	0	-
CCS(=O)(=O)N1CCC(C(=O)NCc2ccc3c(c2)OCO3)CC1	0	0	0	0	0	-	-
C[C@H](CO)N1C[C@H](C)[C@@H](CN(C)Cc2ccccc2F)Oc2ncc(C3=CCCC3)cc2C1=O	0	0	-	-	-	0	-
COc1cc(/C=N/Nc2nc(Nc3ccccc3)nc(N3CCOCC3)n2)ccc1OC(=O)c1ccco1	-	0	53.8	0	0	-	0
CC(=O)N(C)C[C@@H]1Oc2cc(C3=CCCC3)ccc2S(=O)(=O)N([C@@H](C)CO)C[C@H]1C	0	0	-	-	-	0	-
CCOc1ccc(-c2nnn(CC(=O)Nc3ccccc3OC)n2)cc1OCC	-	-	59	0	0	0	0
CCOc1ccc(C2Nc3cccc4cccc(c34)N2)cc1OC	-	-	0	0	0	-	-
COc1ccc(C(CCNCc2ccc(F)cc2)c2ccc(F)cc2)cc1 (stereo unspecified)	-	0	0	0	0	-	-
O=C(CSc1ccc(-c2ccc(-n3cccn3)cc2)nn1)Nc1ccccc1F	0	0	25	0	0	-	0
C[C@H]1CN([C@@H](C)CO)C(=O)c2cc(C3=CCCCC3)cnc2O[C@@H]1CN(C)Cc1ccccc1F	0	0	-	-	-	0	-
COc1ccc(Br)cc1CNC(=O)C1CCN(c2nnc(N3CCCC3=O)s2)CC1	0	0	43.3	0	0	0	0
Cc1ccc(NS(=O)(=O)c2ccc3c(c2)n(C)c(=O)n3C)c(C)c1	0	0	0	0	0	0	-
Cc1noc(C)c1S(=O)(=O)Nc1ccc2c(c1)C(=O)N([C@H](C)CO)C[C@@H](C)[C@@H](CN(C)Cc1ccc(Oc3ccccc3)cc1)O2	0	0	-	-	-	0	-
O=C(Cn1c(=O)n(-c2ccc(F)cc2)c(=O)c2sccc21)NC1CCCCC1	0	0	31.3	0	0	0	0
COc1ccc(NC(=O)N(C)C[C@H]2Oc3c(cccc3N(C)C)C(=O)N([C@@H](C)CO)C[C@@H]2C)cc1	0	0	-	-	-	0	-
Cc1c(C(=O)OCC(=O)Nc2ccc(S(N)(=O)=O)cc2)oc2c1ccc1ccccc12	0	0	28.6	0	0	-	0
Cc1ccc(C(=O)Nc2cccc(C(F)(F)F)c2)cc1NC(=O)c1nccn1C	0	0	27	0	0	0	0
CCCOc1cccc(-c2nn(-c3ccccc3)cc2/C=C(\C#N)C(=O)NCCCn2ccnc2)c1	0	0	0	0	0	0	-
COc1ccc(-c2nnn(CC(=O)NCc3cccs3)n2)cc1OC	-	-	30	0	0	0	0
COc1ccc(NC(=O)N(C)C[C@H]2Oc3c(NS(=O)(=O)c4cccs4)cccc3C(=O)N([C@@H](C)CO)C[C@H]2C)cc1	0	0	-	-	-	0	-
